According to the supplement of paper PMC10338343:
± gives the standard deviation.

Key:
[1] = tested on: MILI (PIWIL2) piRISC loaded with L1MC piRNA (26 nt); assay: pre-steady-state target cleavage rate (min^-1); guide: L1MC piRNA 5'p-UAACUAAAUACUAUGCAAGCUGUAGG; higher = faster piRNA-guided slicing of the target
Method in brief: (§1)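 A transcribed, DNA-blocked target RNA library (0.1 nM) and 1 nM active affinity-purified piRISC bearing one synthetic guide were incubated in HEPES–potassium acetate buffer at 33 °C for 0–8 or 0–960 min, either with or without 500 nM GTSF1 partner protein. Uncleaved targets were sequenced, normalised to depth and to weakly complementary targets, and pooled over three trials, with k3 capped at 0.0001 min^-1. The pre-steady-state cleavage rate was derived with a burst-and-steady-state fit.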

[2] = tested on: EfPiwi piRISC loaded with L1MC piRNA (26 nt); assay: pre-steady-state target cleavage rate (min^-1); auxiliary factor: 500 nM Ephydatia muelleri Gtsf1; guide: L1MC piRNA 5'p-UAACUAAAUACUAUGCAAGCUGUAGG; MIWI and MILI are mouse PIWI proteins and EfPiwi is from a freshwater sponge; tags in brackets are library labels; higher = faster piRNA-guided slicing of the target
Method in brief: as §1

[3] = auxiliary factor: 500 nM mouse GTSF1
[4] = auxiliary factor: none (no GTSF1)

Sequence	pre-steady-state target cleavage rate [1, 3]	pre-steady-state target cleavage rate [1, 4]	pre-steady-state target cleavage rate [2]
UCCUGGAUGUCGUGUGCAUAGUAUUUAGUUA	0.102 ± 0.015	0.00602 ± 0.0035	0.0038 ± 0.0033
UCCUCCAUCAGCUUGCAUAGUAUUUAGUUA	0.248 ± 0.018	0.00673 ± 0.002	0.0155 ± 0.005
UCCUGGAACAGCUGCAUAGUAUUUAGUUA	0.279 ± 0.021	0.0069 ± 0.0026	0.0362 ± 0.0095
UCCUCCUUGUGCUUGCAUAGUAUUUAGUAA	0.147 ± 0.021	0.0033 ± 0.0024	0.00675 ± 0.0029
UCCUGCUACAGCUAGCUUAGUAUUUAGUUA	0.227 ± 0.018	0.00468 ± 0.0023	0.00973 ± 0.0029
UCCUGCUACAGUCUUGCAUAGUAUUUAGUUA	0.222 ± 0.021	0.00875 ± 0.0023	0.00684 ± 0.0025
UCCUCCCACAGCUUGCAUAGUAUUUAGUUA	0.296 ± 0.015	0.00691 ± 0.0024	0.128 ± 0.029
UCCUGGAAGAGGUUGCAUAGUAUUUAGUUA	0.233 ± 0.012	0.0116 ± 0.0031	0.00538 ± 0.0032
UCCUGGUACAGCUAGCAAAGUAUUUAGUUA	0.102 ± 0.013	0.0127 ± 0.0033	0.00688 ± 0.0029
UCCUCCUACACCUUGCAUUGUAUUUAGUUA	0.184 ± 0.021	0.0078 ± 0.002	0.0139 ± 0.0056
UCCUGGUACACCAUGCAUAGUAUUUAGUUA	0.176 ± 0.033	0.0052 ± 0.0033	0.00335 ± 0.0031
UCCUCCUACAGGAUGCAUAGUAUUUAGUAA	0.23 ± 0.017	0.00422 ± 0.0022	0.0119 ± 0.0048
UCCUGGUAUCAGCUUGCAUAGUAUUUAGUUA	0.252 ± 0.026	0.0221 ± 0.0059	0.0704 ± 0.018
UCCUGGAUCAGCGUUGCAUAGUAUUUAGUUA	0.212 ± 0.016	0.00789 ± 0.0028	0.021 ± 0.0057
UCCUGGAACAGGAUGCAUAGUAUUUAGUUA	0.285 ± 0.016	0.0116 ± 0.0027	0.00753 ± 0.0018
UCCUGGAUCAGCUUGCAGAGUAUUUAGUUA	0.111 ± 0.015	0.00641 ± 0.002	0.00715 ± 0.0022
UCCUGGAACAGCAUGCUUAGUAUUUAGUUA	0.217 ± 0.019	0.005 ± 0.0026	0.00591 ± 0.0025
UCCUGGUACCGCUUGCAUAGUAUUUAGUUA	0.293 ± 0.037	0.0123 ± 0.0052	0.00412 ± 0.0035
